HepG2 tox: kills HepG2 cells in TGF-b inhibitor counter-screen; HepG2 CAGA-GFP viability, ATP luminescence, 18 h; Potency, µM (titrated, usually from 46.1 µM), inactives show at the highest dose activity change, negative = cytotoxicity, hits mostly cytotoxic; 410,000 tested, 0.76% active; further: potency means the concentration at half of the fitted maximal effect
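HepG2 CAGA-GFP cells (1000/well, DMEM with 1% FBS) received compound, then TGF-beta at 500 pg/mL final, and were incubated 18 hours at 37 degrees C. Viability was read by CellTiter-Glo luminescence. Media-only wells were set as complete cell-killing and DMSO as no toxicity.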
HT1080NT lethal: kills 2HG-producing HT-1080-NT fibrosarcoma cells; HT-1080-NT fibrosarcoma viability, CellTiter-Glo ATP luminescence, 48 h; Potency, µM (doses to about 46.1 µM), inactives show at the highest dose activity, negative = less viability, usual class: cytotoxic; 360,000 tested, 1.6% active;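 further: NT is the 2HG producing partner of a matched IDH1 knockdown line; potency means the concentration at half of the fitted maximal effect; 0% = DMSO-treated cells and -100% = media-only wells without cells; nearly all actives have a fitted effect of over 55% in size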
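Viability of the 2HG-overproducing fibrosarcoma line after 48 hours of compound exposure at 37 degrees C was determined by luminescence with CellTiter-Glo, and concentration-effect curves were then fitted and categorized.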
IL-1B inflam inh: inhibitors of inflammasome signaling (IL-1 beta secretion). THP-1 LPS/ATP IL-1B secretion, AlphaLISA, 16 h; active compounds read low. activity change, % at 57.5 µM. 360,000 tested, 4.7% active. AID 743279; in the data active means activity change below about -50%; inconclusive means mostly about -30% to -49%; further: on the % scale 0 is the no-effect control and ±100 the full control effect
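THP-1 cells pretreated 1 hr with compounds (up to 57.5 uM final), then stimulated with LPS (250 ng/mL final) plus ATP (1.25 mM final); secreted IL-1B measured by AlphaLISA after 16 hr, decreased signal indicating inhibition.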
TGFb inhibitor: blocks TGF-b signaling; AID 588855; 410,000 tested, 1.2% active; Potency, µM (series often up to 46.1 µM), inactives show top-dose activity, negative = inhibition, usual class: inhibitors; HepG2 CAGA-GFP TGF-b/SMAD3 reporter, GFP fluorescence, 18 h; TGF-beta stimulated, 500 pg/mL final; further: potency means the concentration at half of the fitted maximal effect; on the % scale 0 is the no-effect control and ±100 the full control effect; nearly all actives have a fitted effect of over 65% in size
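HEPG2 CAGA-GFP cells (1000/well, DMEM with 1% FBS) were pre-incubated 2 h at 37 degrees C, given compound by pin tool, then stimulated with TGF-beta at 500 pg/mL final for 18 h before per-cell GFP fluorescence imaging.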
HT1080 IDH1KD tx: kills HT-1080 cells with IDH1 knockdown; HT-1080 IDH1 knockdown viability, ATP luminescence, 48 h; Potency, µM (top dose mostly 46.1 µM), for the others: at the top dose activity, negative = toxicity, usual class: cytotoxic; 360,000 tested, 2% active; AID 686971;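 further: potency means the concentration at half of the fitted maximal effect; 0% = DMSO wells and -100% = cell-free medium wells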
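IDH1KD HT-1080 cells, 750/well, RPMI + 5% FBS; compound pinned after 2 h settling; 48 h, 37 °C; CellTiter-Glo luminescence; % activity normalised to DMSO and no-cell wells; curves fitted, classed by r2 and efficacy.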
Giardia killer: Giardia lamblia killing. activity change, % at 7.66 µM, hits read low. 340,000 tested, 0.15% active. Giardia lamblia trophozoite viability. AID 540267; in the data active means activity change below about -80%; inconclusive means between about -30% and that limit;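 further: parasites exposed to compound for two days anaerobically before the ATP read; on the % scale 0 is the no-effect control and ±100 the full control effect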
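Luminescent ATP signal served as the viability read-out, measured 15-30 min after adding ATP detection reagent to trophozoites that had been incubated with compounds for 48 hrs at 37 deg C anaerobically at 100 cells/well.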
The depositor's hits bear a star; [ ] = dose if it differs, or a comment. Hits are enriched below; roughly 6.5% of the tested compounds scored in any of these assays. Unless noted, the call rests on the fitted dose curve; in most records, active means well fitted curve in the direction sought with a large enough effect; inconclusive means small, poorly fitted or top-dose-only effect, or another doubt; inactive means no such curve, though single readings can be large; an effect the other way counts as inactive or inconclusive.

Results for COc1ccc(Cl)cc1Cn1c(C)c(C(=O)N(C)Cc2ccc(F)cc2)sc1=O ?
HepG2 tox: 2.7%; HT1080NT lethal: 0.2%; IL-1B inflam inh: -7.2; TGFb inhibitor: -10.0%; HT1080 IDH1KD tx: 4.8%

Results for COc1ccccc1-n1c(CNC(=O)COc2ccccc2)n[nH]c1=S ?
HepG2 tox: 8.8%; HT1080NT lethal: -29.5%; IL-1B inflam inh: 27.8; TGFb inhibitor: -0.4%; HT1080 IDH1KD tx: -0.6%[9.24 µM]; Giardia killer: 27.4

Results for O=C(Nc1ccc(Cl)cc1C(=O)Nc1ccccn1)c1ccco1 ?
HepG2 tox: -28.8%; HT1080NT lethal: 1.7%; IL-1B inflam inh: -52.0*; TGFb inhibitor: 0.0%; HT1080 IDH1KD tx: -23.2%; Giardia killer: -3.8

Results for COc1ccc(S(=O)(=O)N(CC(=O)NCCSc2ccccn2)c2ccccc2)cc1 ?
HepG2 tox: 2.7%; HT1080NT lethal: -16.8%; IL-1B inflam inh: 16.9; TGFb inhibitor: -16.7%; HT1080 IDH1KD tx: -0.2%; Giardia killer: 2.1

What do the screens show for `CN(Cc1ccccc1)C(=O)c1ccc(CSc2nc3cccnc3n2Cc2ccccc2)cc1`?
HepG2 tox: -74.4%; TGFb inhibitor: 20µM*

What do the screens show for `COc1cccc(-c2nnc(NC(C)=O)o2)c1`?
HepG2 tox: -32.6%; HT1080NT lethal: 1.1%; IL-1B inflam inh: -14.0; TGFb inhibitor: -4.4%; HT1080 IDH1KD tx: 2.2%; Giardia killer: -11.1

Results for COCCNC(=O)/C(C#N)=C/c1c(F)cccc1Cl ?
HepG2 tox: -18.8%; HT1080NT lethal: -18.5%; IL-1B inflam inh: -53.6*; TGFb inhibitor: 16.6%; HT1080 IDH1KD tx: -8.3%; Giardia killer: -9.2

Results for CCn1c(C)nnc1SCC(=O)Nc1ccccc1Cl ?
HepG2 tox: -2.7%; HT1080NT lethal: 4.1%; IL-1B inflam inh: 15.1; TGFb inhibitor: -24.7%; HT1080 IDH1KD tx: 0.4%; Giardia killer: 19.5

What do the screens show for `SC(COCc1ccccc1)CN1CCN(Cc2ccc3c(c2)OCO3)CC1` (stereo not given)?
HepG2 tox: -27.9%; HT1080NT lethal: -23.7%; IL-1B inflam inh: -11.1; TGFb inhibitor: -2.8%; HT1080 IDH1KD tx: -10.8%; Giardia killer: 5.6

What do the screens show for `COc1ccc(CC(=O)OCC(=O)N(CC(C)C)c2c(N)n(Cc3ccccc3)c(=O)[nH]c2=O)cc1`?
HepG2 tox: 4.3%; HT1080NT lethal: 1.1%; IL-1B inflam inh: 3.5; TGFb inhibitor: inconclusive; HT1080 IDH1KD tx: -1.1%; Giardia killer: -6.2

Results for C[C@@H]1O[C@@H](O[C@@H]2[C@@H](O)[C@H](OCCc3ccc(O)c(O)c3)O[C@H](CO)[C@H]2OC(=O)/C=C/c2ccc(O)c(O)c2)[C@H](O)[C@H](O)[C@H]1O ?
HepG2 tox: -0.1%; HT1080NT lethal: 11.5%; IL-1B inflam inh: 2.6; TGFb inhibitor: -2.3%; HT1080 IDH1KD tx: 4.9%; Giardia killer: 12.6

How did O=C(/C(=C/c1ccc(Cl)cc1)c1nc2ccccc2[nH]1)c1ccccc1 do in these assays?
HepG2 tox: 2.51µM*; HT1080NT lethal: 2.91µM*; IL-1B inflam inh: -100.6*; TGFb inhibitor: 5.01µM*; HT1080 IDH1KD tx: 4.11µM*; Giardia killer: 1.6

Results for CCN(CC)S(=O)(=O)c1cc(NC(=O)Cn2ncc(Cl)c(Cl)c2=O)ccc1C ?
HepG2 tox: 1.2%; HT1080NT lethal: 10.3µM*; IL-1B inflam inh: -58.9*; TGFb inhibitor: -18.3%; HT1080 IDH1KD tx: 7.31µM*; Giardia killer: -6.0

How did C1CCCCCC(NCCN2CCNCC2)CCCCC1 do in these assays?
HepG2 tox: -6.7%; HT1080NT lethal: 20.6µM*; IL-1B inflam inh: inconclusive; TGFb inhibitor: inconclusive; HT1080 IDH1KD tx: 18.4µM*; Giardia killer: -10.5

How did OCCNCc1c(OCc2ccc(Cl)cc2)ccc2ccccc12 do in these assays?
HepG2 tox: -95.9%; HT1080NT lethal: 23.1µM*; TGFb inhibitor: inconclusive; HT1080 IDH1KD tx: inconclusive; Giardia killer: 9.5

What do the screens show for `COCCNC(=O)C1CCC(=O)N1S(=O)(=O)c1ccc(C)cc1` (stereo not given)?
HepG2 tox: 4.6%; HT1080NT lethal: -3.8%; IL-1B inflam inh: -7.0; TGFb inhibitor: 6.0%; HT1080 IDH1KD tx: 0.1%; Giardia killer: -9.8

Results for Cc1c(OCc2ccccc2)c(=O)ccn1Cc1ccccc1 ?
HepG2 tox: -1.6%; HT1080NT lethal: 5.5%; IL-1B inflam inh: -18.3; TGFb inhibitor: 4.6%; HT1080 IDH1KD tx: 9.6%; Giardia killer: 4.1

What do the screens show for `COc1cc(NC(=O)c2ccccc2)c(OC)cc1NC(=O)CN1CCN(c2ccccn2)CC1`?
HepG2 tox: 1.6%; HT1080NT lethal: -7.9%; IL-1B inflam inh: inconclusive; TGFb inhibitor: 4.7%; HT1080 IDH1KD tx: 1.0%; Giardia killer: 4.3

Results for Nc1nc2ncccn2c1-c1ccc(F)cc1 ?
HT1080NT lethal: 24.2%; IL-1B inflam inh: 29.1; HT1080 IDH1KD tx: 15.5%

Results for COc1ccc(-c2nc3ccccc3nc2-c2ccccc2)cc1OC ?
HepG2 tox: -9.8%; HT1080NT lethal: -6.7%; IL-1B inflam inh: -62.1*; TGFb inhibitor: 20.4%; HT1080 IDH1KD tx: -4.9%; Giardia killer: -11.0

Results for Cc1cc(C)cc(-n2c(C)cc(C(=S)N3CCOCC3)c2C)c1 ?
HepG2 tox: -5.6%; HT1080NT lethal: 7.0%; IL-1B inflam inh: -54.1*; TGFb inhibitor: 2.2%; HT1080 IDH1KD tx: 8.2%; Giardia killer: 0.1

What do the screens show for `Cn1c2ccccc2c(=O)c2ccc(C#CC3(O)CCCCC3)cc21`?
HepG2 tox: -93.5%; HT1080NT lethal: inconclusive; IL-1B inflam inh: -53.8*; TGFb inhibitor: inconclusive; HT1080 IDH1KD tx: inconclusive; Giardia killer: inconclusive

Results for Cc1ccc(C(=O)Nc2sc3c(c2C(=O)O)CCCCC3)o1 ?
HepG2 tox: -62.4%; HT1080NT lethal: 20.6µM*; IL-1B inflam inh: 0.3; TGFb inhibitor: -7.3%; HT1080 IDH1KD tx: 18.4µM*; Giardia killer: -15.9

Results for O=C(CCOc1ccccc1)N(Cc1cccnc1)c1nc2c(F)cc(F)cc2s1 ?
HepG2 tox: -34.5%; TGFb inhibitor: inconclusive

What do the screens show for `COc1ccc(C2=NOC(C(=O)NCc3ccco3)C2)cc1` (stereo not given)?
HepG2 tox: 2.3%; HT1080NT lethal: 7.08µM*; IL-1B inflam inh: 15.2; TGFb inhibitor: 0.4%; HT1080 IDH1KD tx: 6.31µM*; Giardia killer: -13.3

How did CCOC(=O)C(NC(=O)Cc1ccccc1)(Nc1cc(C)on1)C(F)(F)F (stereo not given) do in these assays?
HepG2 tox: -10.1%; HT1080NT lethal: 16.0%; IL-1B inflam inh: -0.6; TGFb inhibitor: -15.3%; HT1080 IDH1KD tx: -0.4%; Giardia killer: 3.5

What do the screens show for `Cc1nnc(SCC(=O)NC(=O)NCc2ccco2)n1Cc1ccccc1`?
HepG2 tox: 1.6%; HT1080NT lethal: 11.6%; IL-1B inflam inh: 2.3; TGFb inhibitor: 3.3%; HT1080 IDH1KD tx: 4.6%; Giardia killer: 2.1

From PubChem BioAssay
